ABCB6 inh MLPCN = inhibitors of human ABC transporter ABCB6; Q9NP58; K562-ABCB6 porphyrin accumulation, flow cytometry, 1 h; active compounds read low; fluorescence ratio to DMSO, % at 10 µM; 360,000 compounds, 0.19% hits;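 active = fluorescence ratio to DMSO below 75%, the collection mean minus 3 SD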;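 also: signal is porphyrin accumulated inside mitochondria; lower ratio means ABCB6 inhibition with less porphyrin fluorescence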
Target sequence (Q9NP58 whole entry, looked up): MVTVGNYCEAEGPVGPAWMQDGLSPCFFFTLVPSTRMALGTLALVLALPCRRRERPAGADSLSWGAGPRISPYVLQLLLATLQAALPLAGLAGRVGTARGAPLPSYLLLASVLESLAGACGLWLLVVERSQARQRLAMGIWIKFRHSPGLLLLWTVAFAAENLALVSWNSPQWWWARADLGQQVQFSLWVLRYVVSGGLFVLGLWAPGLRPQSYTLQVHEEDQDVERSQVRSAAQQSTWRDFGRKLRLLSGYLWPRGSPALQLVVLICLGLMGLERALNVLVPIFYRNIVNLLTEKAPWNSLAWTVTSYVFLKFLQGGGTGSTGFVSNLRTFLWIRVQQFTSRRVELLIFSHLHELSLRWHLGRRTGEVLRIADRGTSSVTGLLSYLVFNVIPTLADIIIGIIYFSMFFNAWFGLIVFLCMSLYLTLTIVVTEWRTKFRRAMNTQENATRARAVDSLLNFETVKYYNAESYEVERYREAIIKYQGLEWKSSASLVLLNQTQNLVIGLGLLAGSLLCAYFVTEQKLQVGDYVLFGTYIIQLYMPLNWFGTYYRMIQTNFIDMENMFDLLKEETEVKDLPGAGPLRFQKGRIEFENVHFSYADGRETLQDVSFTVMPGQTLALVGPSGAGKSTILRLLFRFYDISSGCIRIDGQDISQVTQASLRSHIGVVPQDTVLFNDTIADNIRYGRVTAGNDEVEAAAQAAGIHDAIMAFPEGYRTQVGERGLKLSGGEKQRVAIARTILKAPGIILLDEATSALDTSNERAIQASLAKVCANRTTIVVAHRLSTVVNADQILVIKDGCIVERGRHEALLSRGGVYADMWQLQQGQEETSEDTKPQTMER
SMARCA2 act = activators of SMARCA2 function. MG213 cells, MMTV-luciferase reporter, dexamethasone, overnight. activation, % at 9.1 µM. 370,000 compounds, 1% hits. AID 652017; in the data active = activation above about 7.8%
MsrA inhibitor = bovine MsrA inhibition. 360,000 compounds, 0.75% hits. purified bovine MsrA, absorbance read-out. inhibition, % at 15.5 µM. AID 651718
MsrA act = activates bovine MsrA enzyme; purified bovine MsrA, absorbance read-out; activation, % at 10.6 µM; 360,000 compounds, 0.3% hits; in the data active = activation above about 7.5%
MsrA inh confirm = bovine MsrA inhibition, confirmed. inhibition, % at 15.5 µM. 2,300 compounds, 41% hits. shares compounds with MsrA inhibitor. purified bovine MsrA, absorbance read-out;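 also: coupled to thioredoxin reductase with NADPH and selenocystamine and DMSO as substrate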
Of the large screens only hits and unclear results are named; the others gave an inactive call (follow-up assays come after a bar, where shown). Hits are enriched below; roughly 2.1% of the tested compounds scored in any of these assays. Rule as the data show it, unless noted: active = inhibition above about 4.5%; inactive = the rest.

O=C(OC12CCCN(C1)/C(=C/c1cccnc1)C2)C1CCCCC1 (centres undefined)	none (no result: ABCB6 inh MLPCN, MsrA inhibitor, MsrA act)
CCc1cc(C(=O)Cc2nc3ccccc3[nH]2)c(O)cc1O	MsrA inhibitor 5.0 | MsrA inh confirm inactive
COc1ccc(-c2oc3ccc(-c4ccc5c(c4)OCO5)cc3c2C#CC2(O)CCCCC2)cc1	MsrA inhibitor 5.2 | MsrA inh confirm inactive
COc1ccccc1NS(=O)(=O)c1cccc(C(=O)N/N=C/c2cn(-c3ccccc3)nc2-c2ccccc2)c1	MsrA inhibitor 6.1 | MsrA inh confirm inactive
COc1cc(/C=N/NC(=S)Nc2cccc(C(=O)O)c2)cc(OC)c1OC	MsrA inhibitor 5.1 | MsrA inh confirm inactive
O=C(c1cccc(-c2cncc3nccn23)c1)N1CCOCC1	none
O=C(NC1CCCCN(Cc2cccc(F)c2)C1=O)c1ccc(-c2ccccc2)cc1 (centres undefined)	none (no result: ABCB6 inh MLPCN, MsrA inhibitor, MsrA act)
O=C(/C=C/c1cccs1)c1ccc(N2CCOCC2)cc1	MsrA inhibitor 6.1 | MsrA inh confirm inactive
O=C(O)COc1ccc(/C=N/NC(=O)/C(=C/C=C/c2ccccc2)NC(=O)c2ccccc2)cc1	MsrA inhibitor 8.4 | MsrA inh confirm 7.9
COc1cc(C)ccc1OCCOc1ccccc1Cl	none
Cc1nc2ccccn2c(=O)c1NC(=O)c1ccco1	MsrA inhibitor 4.8 | MsrA inh confirm inactive
C[C@@H]1CCCN1c1ccc2c(c1)OCCCN(C1CC1)S2(=O)=O	none (no result: ABCB6 inh MLPCN, MsrA inhibitor, MsrA act)
CCn1cnc2cc(NS(=O)(=O)c3ccc(C)cc3)ccc21	none
CN1c2ccc(C#CC3CC3)cc2[C@@H]2[C@@H](CCN2C(=O)C2CCOCC2)[C@H]1CO	none (no result: ABCB6 inh MLPCN, MsrA inhibitor, MsrA act)
Cc1[nH]c2ccccc2c1/C=N/NC(N)=S	MsrA inhibitor 5.8 | MsrA inh confirm 4.7
COC(=O)C1CN(Cc2cn(Cc3ccc(C)cc3)nn2)CCS(=O)(=O)N1Cc1ccc(Cl)cc1 (centres undefined)	none (no result: ABCB6 inh MLPCN, MsrA inhibitor, MsrA act)
O=C(O)CCNC(=O)/C(=C\C=C\c1ccccc1)NC(=O)c1ccccc1	MsrA inhibitor 6.8 | MsrA inh confirm inactive
CC(C(=O)NCC1(c2ccccc2)CCOCC1)N1CCOCC1 (centres undefined)	none
COc1ccc(/C=C/C(=O)c2ccc[nH]2)cc1OC	MsrA inhibitor 5.4 | MsrA inh confirm inactive
O=c1/c(=C/c2ccco2)sc2n1CN(c1ccccc1)CN=2	MsrA inhibitor 5.0 | MsrA inh confirm 6.1
COc1cccc(CNc2cnc3ccccc3c2)c1O	none
C=CCn1c(COc2ccc(C)cc2)nnc1SCC(=O)Nc1cc(Cl)cc(Cl)c1	none (no result: ABCB6 inh MLPCN, MsrA inhibitor, MsrA act)
COC(=O)[C@]12C[C@H](CC(=O)NCc3ccc(C)o3)C(=O)N(CCc3ccc(OC)c(OC)c3)C1=C[C@H](COCc1ccccc1)O[C@@H]2C	none (no result: ABCB6 inh MLPCN, MsrA inhibitor, MsrA act)
CC1(C)CC(=O)c2sc(NS(=O)(=O)c3ccc(F)cc3)nc2C1	MsrA inhibitor 5.3 | MsrA inh confirm inactive
CN(C)c1ccccc1-c1cc(NC=O)c2ncc(-c3cccc(C(F)(F)F)c3)n2c1	none
O=C(O)c1cccn2c(=O)c3ccccc3nc12	MsrA inhibitor 4.7 | MsrA inh confirm inactive
CC(C)C(=O)OCCCN1CCC2(CCC(c3ccccc3)CC2)C1=O (centres undefined)	none (no result: ABCB6 inh MLPCN, MsrA inhibitor, MsrA act)
CSc1ccc(/C=C(\C(=O)O)c2ccc(S(=O)(=O)N3CCCCC3)s2)cc1	MsrA inhibitor 5.9 | MsrA inh confirm inactive
COc1ccc(/C=N/n2c(C3CCCCC3)n[nH]c2=S)c(OC)c1	MsrA inhibitor 8.8 | MsrA inh confirm 8.6
N#Cc1ccc(CSc2nnc(NC(=O)c3ccc(=O)[nH]c3)s2)cc1	MsrA inhibitor 6.0 | MsrA inh confirm inactive
CC1(C)CC(=O)c2sc(NC(=O)CN3CCCCC3)nc2C1	MsrA inhibitor 5.2 | MsrA inh confirm inactive
COc1cccc(-c2c(C(=O)N/N=C/c3ccco3)nnn2-c2nonc2N)c1	MsrA inhibitor 4.9 | MsrA inh confirm inactive
COc1ccc(/C=N/NC(=S)Nc2cccc(C(=O)O)c2)cc1OC	MsrA inhibitor 7.6 | MsrA inh confirm 5.6
C=CCc1c(C)nc(C)nc1N/N=C/c1ccccc1O	none
Cc1ccc(C)c(NC(=O)CN(C)C(=O)[C@@H](NC(N)=O)C(C)C)c1	none
CCN(CC)c1ccc(-c2nc3cnccc3n2C)cc1	MsrA inhibitor 5.4 | MsrA inh confirm inactive
CCCCCN(C(=O)CCC(=O)OCc1ccccc1F)c1c(N)n(CCCC)c(=O)[nH]c1=O	none
Fc1ccccc1C1CC(c2ccco2)=Nc2ccccc2S1 (centres undefined)	MsrA inhibitor 4.9 | MsrA inh confirm inactive
CCCCN1CCN(C(=O)Cn2c(=O)c3ccccc3n(CC)c2=O)CC1	none (no result: ABCB6 inh MLPCN, MsrA inhibitor, MsrA act)
Cc1ccc(OCC(=O)O/N=C(\N)c2ccccn2)cc1	none
COC(=O)CSc1nnc(-c2cc(-c3ccccc3)n[nH]2)n1N	none (no result: ABCB6 inh MLPCN, MsrA inhibitor, MsrA act)

Screening data from PubChem.
